Here are results for 67 compounds from ChEMBL document CHEMBL3988442, “University of Dundee, Small-Polar-MMV Screening Library” (2021).

Among all 38,000 compounds or so, about 1,200 (3.2%) showed an effect of 50% or more. The median lay at about -58%. Shown is part of a subset that was picked to be rich in strong results.

This test concerns Plasmodium falciparum. Kind of test: Calibr Malaria Delayed Death Assay SOP. The class given is functional, organism-based. Details: scale not given: in the data most compounds retested in dose-response had high values. The note with it: concentration 4.99e-06 (unit not given; other assays of the set use mol/L).
On to `CN1CCNC(=O)C1CC(=O)NCCc1cnn(-c2ccccc2)c1` (configuration not stated), for which the “Percent Effect” value was -54.63%.

`Cc1c(C)n(Cc2ccccn2)c2nc3c(c(N)c12)CCCC3`: the “Percent Effect” value is reported as 45.51%.

With `CCn1ccnc1CNCc1ccc(C)cc1OC(C)(C)C`, the “Percent Effect” value is listed as 21.04%.

Turning to `COc1ccc(CN2C[C@H]3CCC[C@@H](CN(C)C4CC4)[C@H]3C2)cn1.O=C(O)C(F)(F)F.O=C(O)C(F)(F)F`, the “Percent Effect” value stood at 77%.

On to `CCC(CNC(=O)c1ccccn1)N1CCc2ccccc2C1` (configuration not stated), for which the “Percent Effect” value was 22.7%.

In the case of `COC(=O)c1ccc(C2CC(=O)Nc3c2cnn3C)cc1` (configuration not stated), the “Percent Effect” value is recorded as -67.54%.

Turning to `CS(=O)(=O)NC[C@H]1Cn2c(-c3ccc(Cl)cc3)cnc2CO1`, the “Percent Effect” value is 56.68%.

As for `OC(COc1ccccc1)CN1CCN(c2nccs2)CC1` (configuration not stated), the “Percent Effect” value is given as -10.76%.

With `Cc1nc(N(C)C)nc(C)c1NS(=O)(=O)c1ccccc1Cl`, the “Percent Effect” value is reported as -104.4%.

As for `O=S(=O)(NCCN1CC=CC1)c1ccc(Cl)cc1`, the “Percent Effect” value was 75.13%.

For `CN1CCc2nc3c(c(N)c2C1)CCCN3C`, the “Percent Effect” value is -6.547%.

As for `Cc1nccc(NCc2cncc3c2CCN(S(C)(=O)=O)C3)n1.Cl`, the “Percent Effect” value is listed as -112.1%.

With `CCCc1nc2c(c(C)c(C)n2Cc2ccccn2)c(N)c1CC`, the “Percent Effect” value was found to be 58.37%.

As for `NC(=O)CNC1(c2ccc(Cl)cc2)CCCC1`, the “Percent Effect” value is reported as -116.4%.

In the case of `Cc1nccn1CCC1CCCCN1C(=O)c1ccc2[nH]nnc2c1` (configuration not stated), the “Percent Effect” value is listed as -19.01%.

Take `O=C(c1ccc[nH]1)N1CCOCC2(CCN(C3CCOCC3)C2)C1` (configuration not stated): the “Percent Effect” value is -29.73%.

Turning to `CC(CNC(=O)c1cc(C2CC2)nc2c1cnn2C)Cn1cccn1` (configuration not stated), the “Percent Effect” value is -106.1%.

For `c1ccc(-c2nc3c(c(NCc4n[nH]c5c4CCC5)n2)CCNC3)cc1`, the “Percent Effect” value worked out at 89.28%.

As for `CCn1cc(-c2cc(C(F)(F)F)nc(NC3CCCC3)n2)c(C)n1`, the “Percent Effect” value was -77.03%.

As for `OC(c1ccccn1)C1CCN(Cc2cc3n(n2)CCCNC3)CC1` (configuration not stated), the “Percent Effect” value is reported as -111.2%.

For `COc1ccc(CNCC2CCN(CCO)CC2)cc1F`, the “Percent Effect” value is 57.05%.

On to `CC(C)C[C@H](N)C(=O)N1CCSc2ccccc2C1.Cl`, for which the “Percent Effect” value is 47.22%.

Consider `Cl.NC(Cc1nc(-c2ccccc2)no1)c1ccccc1` (configuration not stated), for which the “Percent Effect” value is -266.4%.

On to `COc1ncccc1CN1C[C@@H]2COC[C@]2(COc2ccccn2)C1.O=C(O)C(F)(F)F.O=C(O)C(F)(F)F.O=C(O)C(F)(F)F`, for which the “Percent Effect” value was -20.51%.

Take `CCN(CC)Cc1ccc(C(=O)NC2CCc3cc(Cl)ccc32)o1` (configuration not stated): the “Percent Effect” value is 54.73%.

As to `CC(C)NC(=O)CC1COC2(CCN(Cc3cccs3)CC2)C1.O=C(O)C(F)(F)F` (configuration not stated), the “Percent Effect” value is reported as -6.903%.

Regarding `COCCc1noc(C2CCCN(c3nc(N)nc4c3CCCC4)C2)n1` (configuration not stated), the “Percent Effect” value is listed as -100.3%.

Take `Cc1ccc(Cn2c(=O)[nH]c3csnc3c2=O)cc1`: the “Percent Effect” value is given as -6.005%.

Take `O=C(c1ccc(-n2cnnc2)cc1)N1CCC(Nc2cccnn2)CC1`: the “Percent Effect” value is given as -15.7%.

As for `CCN(CC)C(=O)COc1nc(C(C)C)no1`, the “Percent Effect” value was -177.8%.

In the case of `CCC(CO)N(Cc1ccc(C(=O)O)cc1)Cc1ccsc1` (configuration not stated), the “Percent Effect” value is recorded as -80.76%.

As for `Cn1nc(CNC(=O)C2CCN(S(C)(=O)=O)CC2)cc1C1CC1`, the “Percent Effect” value is -29.39%.

Turning to `Cc1cn2c(n1)C(CNCc1cccc3c1OCO3)CCC2` (configuration not stated), the “Percent Effect” value worked out at 81.04%.

`CC(C)[C@H]1CN(c2ccncc2)C[C@@H]1NS(=O)(=O)N(C)C`: the “Percent Effect” value is on record as -51.73%.

On to `Cc1noc(C)c1CN1CCO[C@H]2CN(Cc3ccc(F)cc3)C[C@H]21.O=C(O)C(F)(F)F.O=C(O)C(F)(F)F`, for which the “Percent Effect” value is listed as 54.02%.

For the compound `Cn1nc(-c2ccccc2)c(Br)c1C(=O)O`, the “Percent Effect” value is -35.19%.

Take `Cc1nc(CN2CCCn3c(nc(Cn4cncn4)cc3=O)C2)cs1.O=C(O)C(F)(F)F`: the “Percent Effect” value stood at -37.93%.

Consider `CCCN(C)CC1CCN(c2ncc(Br)cn2)C1` (configuration not stated), for which the “Percent Effect” value is reported as -74.37%.

Turning to `CC(C)[C@H](N)C(=O)N1CCSc2ccccc2C1.Cl`, the “Percent Effect” value was found to be 73.25%.

In the case of `O=C(NCc1cccnc1)C1=NN(c2ccccc2)C(=O)CN1`, the “Percent Effect” value is 39.33%.

Consider `COc1cccc(Cn2ncnc2CNC(C)=O)c1`, for which the “Percent Effect” value is given as -17.74%.

`Cc1cc(C(=O)N2CCc3nc(N4CCOCC4)nc(C)c3C2)c(C)o1.O=CO`: the “Percent Effect” value was determined as -46.43%.

For `CCOc1ccc2ccccc2c1CNCC1CCNCC1.Cl.Cl`, the “Percent Effect” value is given as 91.29%.

In the case of `Cc1cscc1-c1nc(C2CCOC2)no1` (configuration not stated), the “Percent Effect” value is -27.07%.

In the case of `CCn1ncnc1CN1CCC(CNC(=O)c2ccccc2C#N)C1` (configuration not stated), the “Percent Effect” value is -133.7%.

On to `COc1ccccc1CN(C)C(=O)CN1CC(n2nc(C)cc2C)C1`, for which the “Percent Effect” value was determined as 77.58%.

Consider `CCCc1cncnc1N1CCC2(CCC(=O)N(C3CCCC3)C2)CC1`, for which the “Percent Effect” value is recorded as 27.32%.

Take `CC(C)COC(=O)N1[C@@H](c2ccco2)[C@@H](CO)C[C@]12CCCCNC2=O`: the “Percent Effect” value is -86.33%.

As to `Cc1cnc(N2C[C@H]3CCCC(N(C)Cc4ccccn4)[C@H]3C2)nc1.O=C(O)C(F)(F)F` (some centres not stated), the “Percent Effect” value was -10.03%.

With `Cc1csc(CNCC(C)c2nc3ccccc3o2)n1` (configuration not stated), the “Percent Effect” value is on record as -35.1%.

Take `c1cc(-c2cnccn2)cc(-c2ccn(CCN3CCCCC3)n2)c1`: the “Percent Effect” value is listed as 41.47%.

Consider `COc1ccc(-c2nc(CNC3CCc4nc(C)nn4C3)no2)cc1` (configuration not stated), for which the “Percent Effect” value is -54.43%.

Turning to `CC1CCN(CCNC(=O)c2ccn(-c3ccc(F)cc3)n2)CC1`, the “Percent Effect” value amounted to 59.32%.

As to `O=C(NCCNc1cncc(Br)c1)c1ccc(O)cc1`, the “Percent Effect” value is listed as 50.22%.

Turning to `CCCc1cncnc1N1CCC(NCc2ccc(O)cc2)CC1`, the “Percent Effect” value is given as 48.9%.

For the compound `CCC(CC)CN1CCN(CC(=O)Nc2ccc3nsnc3c2)CC1`, the “Percent Effect” value was found to be 27.19%.

As to `COCC1CN(Cc2ccoc2)Cc2nn(CC3CC3)cc21.O=C(O)C(F)(F)F` (configuration not stated), the “Percent Effect” value is given as -62.03%.

As for `Cn1ccnc1CN1CCC(F)(F)C2(CCN(c3cnccn3)C2)C1.O=C(O)C(F)(F)F` (configuration not stated), the “Percent Effect” value is -1.841%.

For the compound `COCCO[C@H]1CCN(Cc2ccoc2)[C@H]1Cc1cccnc1`, the “Percent Effect” value was -10.51%.

In the case of `O=C(NCc1cccs1)[C@@H]1CC[C@@H]2[C@@H](CCN2C2CCOCC2)O1.O=C(O)C(F)(F)F`, the “Percent Effect” value is listed as -51.06%.

`O=C1CNc2ncnc(Nc3cnn(Cc4cccc(F)c4)c3)c2N1`: the “Percent Effect” value was determined as -137.4%.

As for `O=C(c1cc2c(s1)CCCCC2)N1CCC(c2ncc[nH]2)CC1`, the “Percent Effect” value is listed as -34.19%.

As to `Cc1ccc(CN(C)C(=O)CCn2c(=O)n(C)c3ccccc32)o1`, the “Percent Effect” value was -119.3%.

With `Fc1cccc(C2(CNC3CCOC4(CCOCC4)C3)CCOCC2)c1` (configuration not stated), the “Percent Effect” value was 39.6%.

Regarding `Cc1cccc(N2Cc3nc(N4CCC(C)CC4)ncc3C2=O)c1`, the “Percent Effect” value is -105.8%.

Consider `COC(=O)c1cc(OC)c(OC)cc1NCc1c(C)noc1C`, for which the “Percent Effect” value was -119.4%.

On to `Cn1cc(CN2CCCC(CCc3ccc(F)cc3)C2)cn1` (configuration not stated), for which the “Percent Effect” value stood at 73.58%.
